{"source": "PubChem BioAssay AID493027", "about": "(The Scripps Research Institute Molecular Screening Center, 2011)", "note": "The campaign covered roughly 2,000 compounds. About 45 (2%) were called active.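 The calls were made as follows: active = inhibition above the screen-wide mean inhibition plus 3 SD (cut at about 44% in these data); inactive = the rest.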 The list comes from a sample in which actives are over-represented; it also holds similar structures and randomly drawn compounds."}
{"molecular_target": "Perilipin-1 (Homo sapiens) + 1-acylglycerol-3-phosphate O-acyltransferase ABHD5 (Homo sapiens) (UniProt O60240+Q8WTS1)", "sequence (O60240 whole entry, looked up)": "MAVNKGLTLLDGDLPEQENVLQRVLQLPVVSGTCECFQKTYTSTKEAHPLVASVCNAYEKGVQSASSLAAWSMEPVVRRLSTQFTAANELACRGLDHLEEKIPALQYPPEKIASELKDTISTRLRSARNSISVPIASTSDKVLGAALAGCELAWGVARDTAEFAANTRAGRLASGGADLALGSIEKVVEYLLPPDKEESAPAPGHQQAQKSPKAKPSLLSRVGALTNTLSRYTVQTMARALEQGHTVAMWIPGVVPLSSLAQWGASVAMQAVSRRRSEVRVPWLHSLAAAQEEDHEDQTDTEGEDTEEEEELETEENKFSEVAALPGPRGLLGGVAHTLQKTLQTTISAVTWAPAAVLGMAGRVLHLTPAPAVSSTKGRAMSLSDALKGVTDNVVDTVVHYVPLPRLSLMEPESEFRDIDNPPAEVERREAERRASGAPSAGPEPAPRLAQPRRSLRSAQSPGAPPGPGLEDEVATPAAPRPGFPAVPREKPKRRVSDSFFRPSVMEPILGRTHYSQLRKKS", "sequence (Q8WTS1 whole entry, looked up)": "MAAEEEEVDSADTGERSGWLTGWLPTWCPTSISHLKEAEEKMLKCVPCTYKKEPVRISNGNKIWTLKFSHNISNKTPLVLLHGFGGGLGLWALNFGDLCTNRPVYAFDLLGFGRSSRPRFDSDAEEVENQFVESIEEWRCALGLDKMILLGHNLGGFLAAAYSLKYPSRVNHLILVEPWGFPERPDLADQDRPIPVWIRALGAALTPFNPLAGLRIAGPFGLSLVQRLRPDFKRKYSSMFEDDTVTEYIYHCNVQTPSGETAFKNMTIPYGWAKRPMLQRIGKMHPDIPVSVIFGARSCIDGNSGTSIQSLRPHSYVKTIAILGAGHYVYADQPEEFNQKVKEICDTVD", "assay": "ABHD5-PLIN1 interaction inhibitors, pilot screen, cell lysate, split luciferase complementation, luminescence, NIH validation set (AID 493027);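 as to inhibition: 0% = DMSO wells with the 100% control not disclosed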", "details": "split G. princeps luciferase complementation, 4 h; at 7.9 µM, active compounds read high"}
{"smiles": "COc1ccc(CCNC(=O)c2ccc(Cl)cc2)cc1OC", "inhibition": "-5.87% (inactive)"}
{"smiles": "COc1ccc(C2=CC(=O)C=CC2=O)cc1", "inhibition": "73.7% (active)"}
{"smiles": "COc1ccc(/C=C2\\CC/C(=C\\c3ccc(OC)c(OC)c3)C2=O)cc1OC", "inhibition": "59.1% (active)"}
{"smiles": "CCOc1ccc2nc(NC(=O)NC3CCCCC3)sc2c1", "inhibition": "-5.14% (inactive)"}
{"smiles": "O=C(O)CCn1cnc2ccccc2c1=O", "inhibition": "3.53% (inactive)"}
{"smiles": "COc1cccc2cc(-c3ccccc3)c(=O)oc12", "inhibition": "-3.48% (inactive)"}
{"smiles": "COc1ccc(C2C(=O)c3ccccc3C2=O)cc1", "inhibition": "-2.92% (inactive)"}
{"smiles": "COc1ccc(-c2nc(NC(C)=O)sc2-c2ccc(OC)cc2)cc1", "inhibition": "11.4% (inactive)"}
{"smiles": "O=C(O)c1ccc(C(=O)C(=O)c2ccccc2)cc1", "inhibition": "-8.11% (inactive)"}
{"smiles": "COc1ccc(Cc2nc(-c3ccc(Br)cc3)no2)cc1", "inhibition": "-12% (inactive)"}
{"smiles": "O=C(/C=C/c1ccco1)N1CCN(c2ccccc2)CC1", "inhibition": "4.55% (inactive)"}
{"smiles": "O=C(Nc1ccc(Cl)cn1)Nc1ccccc1Cl", "inhibition": "-3.38% (inactive)"}
{"smiles": "COC(=O)[C@@H](N)CS", "inhibition": "65.9% (active)"}
{"smiles": "O=C(/C=C/c1ccccc1)c1ccccc1", "inhibition": "61.4% (active)"}
{"smiles": "CCOc1ccc2ccccc2c1CNc1nnnn1C", "inhibition": "-8.53% (inactive)"}
{"smiles": "Oc1[nH]c2ccccc2c1N=Nc1ccccc1", "inhibition": "-0.17% (inactive)"}
{"smiles": "O=Cc1ccc(OC(=O)c2cccnc2)cc1", "inhibition": "-5.64% (inactive)"}
{"smiles": "CC1(C)c2ccccc2N2CC(=O)N(CC(N)=O)C21C", "note": "(stereo not drawn)", "inhibition": "4.18% (inactive)"}
{"smiles": "CCN1C(=O)C(CC(=O)Nc2ccc(F)cc2)N(Cc2ccco2)C1=S", "note": "(stereo not drawn)", "inhibition": "10.9% (inactive)"}
{"smiles": "COc1ccc(C2OC(=O)Cc3cc(OC)c(OC)cc32)cc1", "note": "(stereo not drawn)", "inhibition": "-1.64% (inactive)"}
{"smiles": "O=C(CCCCCCCC(=O)c1ccccc1)c1ccccc1", "inhibition": "-5.61% (inactive)"}
{"smiles": "CC(=O)N[C@@H](CS)C(=O)O", "inhibition": "-18.8% (inactive)"}
{"smiles": "O=C(/C=C/Sc1ccccc1)c1ccccc1", "inhibition": "81.5% (active)"}
{"smiles": "COC(=O)c1cc(-c2ccc(C)o2)nc2ccccc12", "inhibition": "78% (active)"}
{"smiles": "COc1ccccc1C(CC(=O)Nc1ccccc1C)c1ccc(OC(C)C)cc1", "note": "(stereo not drawn)", "inhibition": "0.34% (inactive)"}
{"smiles": "CC(CCCC(C)(C)O)NC(=O)c1ccc(OC2CCN(C(=O)C3CC3)CC2)cc1", "note": "(stereo not drawn)", "inhibition": "-7.27% (inactive)"}
{"smiles": "CCOc1cc2c3c(c1)C(C)=CC(C)(C)N3C(=O)C2=O", "inhibition": "43.5% (active)"}
{"smiles": "O=C1CCCCCN1Cc1ccccc1", "inhibition": "-0.49% (inactive)"}
{"smiles": "CSCCC(NC(=O)OC(C)(C)C)C(=O)Oc1ccc2c(=O)c(-c3ccc4c(c3)OCCO4)coc2c1", "note": "(stereo not drawn)", "inhibition": "67.4% (active)"}
{"smiles": "CC(=O)Oc1ccc2occ(/C=N/c3cc(=O)[nH]c(=S)[nH]3)c(=O)c2c1", "inhibition": "-1.72% (inactive)"}
{"smiles": "CC1(C)CC(C(CC(=O)N2CCCC2)Cc2ccccc2)CCO1", "note": "(stereo not drawn)", "inhibition": "-12.5% (inactive)"}
{"smiles": "O=C(O)/C=C/c1ccc(O)c(O)c1", "inhibition": "-2.22% (inactive)"}
{"smiles": "Cc1ccc(NC(=O)CSc2nc(O)c(Cc3ccccc3)c(=O)n2-c2ccccc2)cc1", "inhibition": "5.86% (inactive)"}
{"smiles": "CCNC1=C(Cl)C(=O)c2ccccc2C1=O", "inhibition": "-12.7% (inactive)"}
{"smiles": "COC(=O)C1=C(C)NC(C)=C(C(=O)OC)C1c1ccccc1[N+](=O)[O-]", "inhibition": "active"}
{"smiles": "Cc1ccc2c(c1)C(O)(CC(=O)/C=C/C=C/c1ccccc1)C(=O)N2", "note": "(stereo not drawn)", "inhibition": "16.4% (inactive)"}
{"smiles": "Cc1ccc2[nH]c3c(c2c1)CN(C)CC3", "inhibition": "-2.27% (inactive)"}
{"smiles": "Cc1ccccc1C(=O)NNc1ncnc2c1cnn2C", "inhibition": "-10.4% (inactive)"}
{"smiles": "CC(C)=CCC/C(C)=C/CC/C(C)=C/CC/C(C)=C/CC1=C(C)C(=O)c2ccccc2C1=O", "inhibition": "18.4% (inactive)"}
{"smiles": "Cc1ccc2[nH]c3c(c2c1)CCNC3=O", "inhibition": "-4.86% (inactive)"}
{"smiles": "CC(=O)c1c(C)c(C)c2n1CCn1c(C)ccc1-2", "inhibition": "5.75% (inactive)"}
{"smiles": "COc1cc(/C=C/C(=O)CC(=O)/C=C/c2ccc(O)c(OC)c2)ccc1O", "inhibition": "50.4% (active)"}
{"smiles": "COc1ccc(C(=O)Nc2nc3ccccc3c(=O)[nH]2)cc1", "inhibition": "-4.92% (inactive)"}
{"smiles": "CCC1(c2ccccc2)NC(=S)N(c2ccc(C)c(C)c2)N1", "note": "(stereo not drawn)", "inhibition": "-0.55% (inactive)"}
{"smiles": "CC(=O)N(CCC(Cc1ccccc1)c1ccco1)Cc1ccco1", "note": "(stereo not drawn)", "inhibition": "40.8% (inactive)"}
{"smiles": "CCC(C)NCCOc1ccccc1C", "note": "(stereo not drawn)", "inhibition": "-6.76% (inactive)"}
{"smiles": "CC(=O)N1CCN2C(=O)C1CCCC(=O)c1cc(C(C)C)ccc12", "note": "(stereo not drawn)", "inhibition": "0.46% (inactive)"}
{"smiles": "COc1cc2cc(C)nc(Cc3cccc4ccccc34)c2cc1OC", "inhibition": "16.5% (inactive)"}
{"smiles": "CCOc1cccc(N2C(=O)CC(N(CCc3ccc(OC)c(OC)c3)C(=O)CC)C2=O)c1", "note": "(stereo not drawn)", "inhibition": "-6.24% (inactive)"}
{"smiles": "Oc1[nH]c2ccccc2c1C1=NCCCC1", "inhibition": "-6.01% (inactive)"}
{"smiles": "NS(=O)(=O)c1cc2c(cc1Cl)NC(C1C[C@H]3C=C[C@@H]1C3)NS2(=O)=O", "note": "(stereo partly drawn)", "inhibition": "0.4% (inactive)"}
{"smiles": "COc1cc2c3c(c1)C1(C(=O)N3C(C)(C)C=C2C)C(C#N)=C(N)Oc2cc(C)oc(=O)c21", "note": "(stereo not drawn)", "inhibition": "-0.82% (inactive)"}
{"smiles": "C[C@]12CCC3C(CC=C4C[C@@H](O)CC[C@@]43C)C1CCC2[C@]1(C)CCC(=O)O1", "note": "(stereo partly drawn)", "inhibition": "0.59% (inactive)"}
{"smiles": "Cn1cc(/C=C/C(=O)c2ccccc2)c2ccccc21", "inhibition": "13.9% (inactive)"}
{"smiles": "O=C1NC2(Nc3ccccc31)C(=O)Nc1ccc(Br)cc12", "note": "(stereo not drawn)", "inhibition": "0.88% (inactive)"}
{"smiles": "COc1ccc(CCN=C(N)C(C)c2ccccc2)cc1OC", "note": "(stereo not drawn)", "inhibition": "-12.2% (inactive)"}
{"smiles": "COc1ccc(OC)c(-n2c(Cn3c(-c4ccccn4)nc4ccccc43)n[nH]c2=S)c1", "inhibition": "-10.2% (inactive)"}
{"smiles": "CC(=O)Nc1ccc(CN2CCN(C3CCCCC3)C(CCO)C2)cc1", "note": "(stereo not drawn)", "inhibition": "-3.02% (inactive)"}
{"smiles": "O=C(Cc1ccccc1[N+](=O)[O-])NCCCN1CCOCC1", "inhibition": "-7.14% (inactive)"}
{"smiles": "COc1ccc2cc(C(=O)OC(C)C)sc(=O)c2c1OC", "inhibition": "3.53% (inactive)"}
{"smiles": "COc1ccc(CCNC(=O)c2c(O)c3c([nH]c2=O)CCCC3)cc1", "inhibition": "3.26% (inactive)"}
{"smiles": "CCOC(=O)N1CCN(Cc2nc(Cc3cccc(F)c3)no2)CC1", "inhibition": "-1.53% (inactive)"}
{"smiles": "O=C(/C=C/c1ccc2c(c1)OCO2)NCc1ccc(F)cc1", "inhibition": "-2.57% (inactive)"}
{"smiles": "O=c1c(-c2ccc3c(c2)OCCO3)coc2cc(OC3OC(CO)C(O)C(O)C3O)ccc12", "note": "(stereo not drawn)", "inhibition": "-4.41% (inactive)"}
{"smiles": "CC(C)(C)C(=O)NC(=S)Nc1sc2c(c1C(N)=O)CCC2", "inhibition": "1.49% (inactive)"}
{"smiles": "CS(=O)(=O)Nc1cccc(C(=O)CC2(O)C(=O)Nc3ccc(Br)cc32)c1", "note": "(stereo not drawn)", "inhibition": "-3.35% (inactive)"}
{"smiles": "Cc1ccccc1C(=O)NCC(=O)O", "inhibition": "0.22% (inactive)"}
{"smiles": "COC(=O)C1=C(C)NC(C)=C([N+](=O)[O-])C1c1ccccc1C(F)(F)F", "note": "(stereo not drawn)", "inhibition": "1.42% (inactive)"}
{"smiles": "COc1ccc2c(c1)CC[C@@H]1[C@@H]2CC[C@]2(C)C(=O)CC[C@@H]12", "inhibition": "-10.8% (inactive)"}
{"smiles": "COc1cc2c3c(c1)C(C)CC(C)(C)N3C(=O)C2=O", "note": "(stereo not drawn)", "inhibition": "6.69% (inactive)"}
{"smiles": "O=C(Cc1ccccc1)NCC(=O)OCC(=O)c1ccccc1Cl", "inhibition": "-13.7% (inactive)"}
{"smiles": "N/C(=N\\OC(=O)/C=C/c1ccccc1)c1ccc(Br)cc1", "inhibition": "-13% (inactive)"}
{"smiles": "O=C(Nc1ccc(Oc2c(F)c(F)c(F)c(F)c2F)cc1)OC1CCN2Cc3ccccc3N=C12", "note": "(stereo not drawn)", "inhibition": "71.9% (active)"}
{"smiles": "CSCCC(NC(C)=O)C(=O)Oc1ccc2c3c(c(=O)oc2c1)CCCC3", "note": "(stereo not drawn)", "inhibition": "4.14% (inactive)"}
{"smiles": "COc1cccc2c(=O)c3ccccc3oc12", "inhibition": "-14.7% (inactive)"}
{"smiles": "COc1ccc(/C=C2\\CCn3c2nc2cc(C(=O)O)ccc2c3=O)cc1OC", "inhibition": "-6.3% (inactive)"}
{"smiles": "COc1ccc(CNCCC(c2ccc(F)cc2)c2ccc(OC(C)C)cc2)cc1OC", "note": "(stereo not drawn)", "inhibition": "-6.56% (inactive)"}
{"smiles": "COc1ccc(C(=O)N2c3cc4c(cc3C(C)=CC2(C)C)OCO4)cc1", "inhibition": "-4.62% (inactive)"}
{"smiles": "CC1=CC(=O)c2ccccc2C1=O", "inhibition": "44.4% (active)"}
{"smiles": "Cc1nc(C)c(C)nc1C", "inhibition": "-2.64% (inactive)"}
{"smiles": "COc1ccc(C2OC[C@H]3O[C@H](O)[C@H](NC(C)=O)[C@@H](O)[C@@H]3O2)cc1", "note": "(stereo partly drawn)", "inhibition": "-8.14% (inactive)"}
{"smiles": "O=C(/C=C/c1ccc2c(c1)OCCCO2)c1ccc2ccccc2c1O", "inhibition": "17.8% (inactive)"}
{"smiles": "CC(C)C(=O)Nc1c(O)c2ccccc2[nH]c1=O", "inhibition": "-16.2% (inactive)"}
{"smiles": "CC(C)(C)OC(=O)N1CC(O)CC1C(=O)OCC(=O)c1ccc(Cl)cc1", "note": "(stereo not drawn)", "inhibition": "-9.04% (inactive)"}
{"smiles": "NS(=O)(=O)c1ccc(CNC(=O)c2cc(-c3ccccc3)nc3ccccc23)cc1", "inhibition": "10.2% (inactive)"}
{"smiles": "O=C(NCCN1CCCCC1)c1c(O)c2ccccc2[nH]c1=O", "inhibition": "-2.32% (inactive)"}
{"smiles": "COc1ccc(/C=C\\C(=O)c2c(O)ccc3c(C)cc(=O)oc23)cc1OC", "inhibition": "62.7% (active)"}
{"smiles": "O=C(/C=C/c1ccccc1)/C=C/c1ccccc1", "inhibition": "88.9% (active)"}
{"smiles": "COc1ccc(C(=O)/C=C/c2ccc(OC(=O)c3cc(OC)c(OC)c(OC)c3)cc2)cc1", "inhibition": "26.9% (inactive)"}
{"smiles": "O=C(/C=C/c1ccc2c(c1)OCO2)c1ccccn1", "inhibition": "51.3% (active)"}
{"smiles": "Cn1cc(CN2CCCC(CO)(Cc3cccc(Cl)c3)C2)cn1", "note": "(stereo not drawn)", "inhibition": "-10.7% (inactive)"}
{"smiles": "CC(C)C12CN3CC(C(C)C)(CN(C1)C3c1ccccc1)C2O", "note": "(stereo not drawn)", "inhibition": "-10.6% (inactive)"}
{"smiles": "O=C(O)c1cc(-c2ccccc2)nc2ccccc12", "inhibition": "-6.78% (inactive)"}
{"smiles": "COc1ccc(/C=C2\\CCc3ccccc3C2=O)c(OC)c1OC", "inhibition": "-0.86% (inactive)"}
{"smiles": "COc1ccc(/C=C/C(=O)Nc2ccccc2C(=O)O)cc1OC", "inhibition": "-6.48% (inactive)"}
{"smiles": "O=C1ON=C(c2ccc(Cl)cc2)/C1=C/c1ccc(O)cc1", "inhibition": "82.8% (active)"}
{"smiles": "Cc1ccc(S(=O)(=O)N[C@@H](C)C(=O)N2CCC(C(=O)N3CCC[C@H]3C(=O)O)CC2)cc1", "inhibition": "-8.3% (inactive)"}
{"smiles": "O=C1C(Cc2c[nH]c3ccccc23)NC(=S)N1Cc1ccccc1", "note": "(stereo not drawn)", "inhibition": "-4.43% (inactive)"}
